The text below walks through data of PubChem BioAssay (Tox21).

Test [1] can be described thus: qHTS assay for small molecule agonists of the p53 signaling pathway - cell viability (AID 651633; calls by dose curve; also: nearly all actives have a fitted effect of over 30% in size; also: potency is read from the fitted curve at half-maximal effect). The procedure, abridged:
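p53RE-bla cells were treated with compound for 16 hours at 37 C. Cytotoxicity was then measured as CellTiter-Glo luminescence after 30 min at room temperature.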
For orientation: In qHTS, concentration-response curves come from the screen itself.

Test [2] in a line: qHTS assay for small molecules that induce genotoxicity in human embryonic kidney cells expressing luciferase-tagged ATAD5 - cell viability (AID 651634; calls by dose curve; also: nearly all actives have a fitted effect of over 25% in size; also: potency is read from the fitted curve at half-maximal effect). The procedure, abridged:
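Seeding of 2,000 HEK293T ATAD5-luciferase cells per well preceded pin-tool compound transfer. Plates sat 15.5 hr at 37C under 5% CO2, then fluorescence was read after 30 min with CellTiter-Fluor.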

A short description of test [3]: qHTS assay for small molecule disruptors of the mitochondrial membrane potential - cell viability (AID 720634; calls by dose curve; also: nearly all actives have a fitted effect of over 20% in size; also: potency is read from the fitted curve at half-maximal effect). The procedure, abridged: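 Measuring cytotoxicity alongside mitochondrial potential, the screen quantified ATP by luminescence in HepG2 cells after 1 hr compound incubation and a 30 min room-temperature CellTiter-Glo step.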
A short description of test [4]: qHTS assay to test for compound auto fluorescence at 590 nm (red) in HepG2 cells (AID 720674). In a few lines: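 Seeding: 2,000 HepG2 cells/well, MEM/10% FBS, overnight 37 C. Dosing: compound vs DMSO. Incubation: 1 hr, 37 C, 5% CO2. Read: fluorescence 540 ex/590 em, Rose Bengal sodium as red reference.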
A short description of test [5]: qHTS assay to test for compound auto fluorescence at 535 nm (green) in HepG2 cells (AID 720675).
Test [6] can be described thus: qHTS assay to test for compound auto fluorescence at 460 nm (blue) in HEK293 cells (AID 720678). In a few lines:
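Measured: blue fluorescence (Ex 405/Em 460 nm) of compound-treated HEK293 cells, incubated overnight at 37C with 5% CO2 and scaled to triamterene equivalents.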

The nature of test [7]: qHTS assay to test for compound auto fluorescence at 590 nm (red) in HEK293 cells (AID 720679). The procedure, abridged: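 Using HEK293 cells at 2,000 per well, the screen added 23 nL of each compound after cell attachment and incubated overnight (37C, 5% CO2). The plate reader then captured red-label fluorescence, Ex/Em 540/590nm.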
Test [8] can be described thus: qHTS assay to test for compound auto fluorescence at 535 nm (green) in HEK293 cells (AID 720680).
A short description of test [9]: qHTS assay to test for compound auto fluorescence at 460 nm (blue) in HEK293 cell free culture (AID 720681). The procedure, abridged:
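Compounds were added to cell-free DMEM with 10% FBS and fluorescence read directly. The blue channel used 405 nm excitation and 460 nm emission, with triamterene as the reference fluorophore.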

Test [10] can be described thus: qHTS assay to test for compound auto fluorescence at 535 nm (green) in HEK293 cell free culture (AID 720682). In a few lines: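 Cell-free medium (DMEM, 10% FBS) receives compound or DMSO by pintool. Plate read directly at Ex 485/Em 535 nm. Signal converted to fluorescein equivalency.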
Test [11] in a line: qHTS assay to test for compound auto fluorescence at 590 nm (red) in HEK293 cell free culture (AID 720683). In a few lines: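 Cell-free wells of DMEM with 10% FBS received compound, and intrinsic fluorescence was read at excitation/emission 540/590 nm. Values expressed as equivalence to Rose Bengal sodium.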
A short description of test [12]: qHTS assay to test for compound auto fluorescence at 460 nm (blue) in HepG2 cell free culture (AID 720685). In a few lines: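 Compound (23 nL) or DMSO pinned into cell-free MEM with 10% FBS; blue fluorescence read at 405/460 nm excitation/emission, expressed as auto-fluorescence equivalency to triamterene.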
Test [13] is described as follows: qHTS assay to test for compound auto fluorescence at 535 nm (green) in HepG2 cell free culture (AID 720686).
Test [14] can be described thus: qHTS assay to test for compound auto fluorescence at 460 nm (blue) in HepG2 cells (AID 720687). In a few lines: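 HepG2 cells in MEM with 10% FBS, attached overnight at 37 C, were exposed to compound or DMSO for 1 hr at 37 C, 5% CO2. Blue fluorescence was read at 405/460 nm, with triamterene as reference fluorophore.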
For test [15], the target named is Glucocorticoid receptor (Homo sapiens) (UniProt P04150). The test can be described thus: qHTS assay to identify small molecule antagonists of the glucocorticoid receptor (GR) signaling pathway (AID 720692; active = well fitted inhibition curve with a large enough effect in the signal ratio in the repeat runs, not every such curve was filed as active; the % refers to the signal ratio; also: potency is read from the fitted curve at half-maximal effect). In a few lines:
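Dexamethasone (5 nM final) stimulated a stably integrated GRE-beta-lactamase reporter in HeLa cells during 18 h co-incubation with compounds; signal was quantified as fluorescence intensity of B/G FRET substrate after 2 h.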

Test [16] can be described thus: qHTS assay for small molecules that induce genotoxicity in human embryonic kidney cells expressing luciferase-tagged ATAD5 (AID 651632). Also: nearly all actives have a fitted effect of over 15% in size. Also: potency is read from the fitted curve at half-maximal effect. In a few lines:
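Reporter cells (HEK293T) express luciferase-tagged ATAD5, a protein that accumulates after DNA damage. Treat 16 hr at 37C/5% CO2, add Amplite, wait 30 min at RT, and read luminescence.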

The nature of test [17]: qHTS assay for small molecule disruptors of the mitochondrial membrane potential (AID 720635). Also: potency is read from the fitted curve at half-maximal effect. In a few lines: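 HepG2 cells exposed to compound 1 hr at 37C, then Mito-MPS dye 30 min. Ratio read of aggregate (540/590 nm) versus monomer (490/535 nm) fluorescence.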
Test [18] is described as follows: qHTS assay to test for compound auto fluorescence at 590 nm (red) in HepG2 cell free culture (AID 720684). In a few lines: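 Compound was pinned into wells holding MEM with 10% FBS and no cells, and red fluorescence was read at Ex/Em 540/590 nm. Signal is expressed as auto fluorescence equivalency relative to Rose Bengal sodium.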
For test [19], the target named is Glucocorticoid receptor (Homo sapiens) (UniProt P04150). Nature of the test: qHTS assay to identify small molecule agonists of the glucocorticoid receptor (GR) signaling pathway (AID 720691; active = well fitted activation curve with a large enough effect in the signal ratio in the repeat runs, not every such curve was filed as active; the % refers to the signal ratio). The procedure, abridged: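 Reporter read-out: fluorescence intensity following 2 h room-temperature LiveBLAzer B/G FRET substrate loading. Prior step: GR-bla HeLa cells held 4 h, then treated 18 h at 37 C.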

Values joined by “and” are separate entries in the source; they are usually repeats but may differ in a detail not shown here. Equal entries are not always repeated. A number with no mark means an inactive call. Results filed as inconclusive are left out. Active and inactive are the calls of the source. Unless noted, calls follow the shape of the dose curve; as a rule, active = well fitted curve in the direction sought with a large enough effect in the repeat runs; inconclusive = weak or mixed curves; inactive = no such curve, though single readings can be large; an effect the other way counts as inactive or inconclusive.

Sequence of Glucocorticoid receptor (Homo sapiens) (P04150 whole entry, looked up): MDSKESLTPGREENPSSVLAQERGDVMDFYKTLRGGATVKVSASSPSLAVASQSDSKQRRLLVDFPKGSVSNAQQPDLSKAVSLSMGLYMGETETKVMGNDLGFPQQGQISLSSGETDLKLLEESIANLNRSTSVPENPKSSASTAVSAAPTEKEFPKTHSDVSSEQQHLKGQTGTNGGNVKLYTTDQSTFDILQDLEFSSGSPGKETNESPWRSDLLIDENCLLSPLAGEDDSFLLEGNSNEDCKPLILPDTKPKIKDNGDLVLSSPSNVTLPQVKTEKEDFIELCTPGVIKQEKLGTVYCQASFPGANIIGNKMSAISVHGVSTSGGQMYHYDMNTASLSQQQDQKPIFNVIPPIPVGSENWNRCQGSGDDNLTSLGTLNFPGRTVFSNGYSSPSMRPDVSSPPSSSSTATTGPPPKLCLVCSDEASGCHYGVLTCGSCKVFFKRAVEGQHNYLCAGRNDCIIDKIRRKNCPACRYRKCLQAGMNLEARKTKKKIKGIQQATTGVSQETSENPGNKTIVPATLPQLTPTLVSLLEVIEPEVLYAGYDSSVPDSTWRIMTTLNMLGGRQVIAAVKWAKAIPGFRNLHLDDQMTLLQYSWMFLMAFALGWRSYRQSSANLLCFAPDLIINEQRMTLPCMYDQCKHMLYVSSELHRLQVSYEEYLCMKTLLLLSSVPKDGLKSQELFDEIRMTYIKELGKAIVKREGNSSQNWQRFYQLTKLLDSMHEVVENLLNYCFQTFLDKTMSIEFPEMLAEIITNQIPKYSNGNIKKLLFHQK

For `CC(=O)NNc1ccccc1`, the Potency result in test [1] and in [3] was “inactive” each time. For the same compound, the Potency was 10.8 µM (active) in test [2] and 10.9 µM (active) in test [15]. The result in test [4], in [5], in test [6], in test [7], in test [8] and in test [9] was inactive. Also, the outcome in test [10], in [11], in [12], in test [13] and in test [14] was inactive.
With `Nc1ccccc1C(=O)OCCc1ccccc1`, the Potency was 1.09 µM (active) and 433 nM (active) in test [16]; 48.8 µM (active) and 43.3 µM (active) in test [17]. The Potency entry in test [2] and in test [15] was “inactive” throughout. The outcome in [4], in test [5], in [6], in [7], in test [8] and in test [9] was inactive. In addition, the compound was classed as inactive in test [10], in test [11], in test [18], in [12], in test [13] and in test [14].
As to `CCCN(CCOc1c(Cl)cc(Cl)cc1Cl)C(=O)n1ccnc1`, the Potency result in test [16] and in [2] was “inactive” throughout. Moreover, the compound was called inactive in test [4], in test [5], in test [6], in test [7], in test [8] and in test [9]. In addition, the outcome in test [10], in test [11], in [18], in test [12], in [13] and in [14] was inactive.
Turning to `C[C@]12C=CC3=C4CCC(=O)C=C4CC[C@H]3[C@@H]1CC[C@@H]2O`, the Potency entry in [16], in test [2] and in [3] was “inactive” throughout. Also, the call in test [4], in test [5], in [7], in test [8], in [10] and in [11] was inactive. In addition, the call in [18] and in test [13] was inactive.
For the compound `O=C(O)C(O)C(O)C(=O)O` (configuration not stated), the Potency result in [16] and in [2] was “inactive” each time. Further, the call in [4], in [5], in test [6], in test [7], in test [8] and in [9] was inactive. Further, the compound was classed as inactive in test [10], in test [11], in [18], in test [12], in test [13] and in test [14].
Regarding `CN1C(=O)CN=C(c2ccccc2)c2cc([N+](=O)[O-])ccc21`, the result in [4], in test [5], in [6], in test [7], in [8] and in test [9] was inactive. The compound was called inactive in [10], in test [11], in [18], in [12], in test [13] and in [14].
Regarding `CCC(C)(C)O`, the Potency result in test [16], in [2], in test [3] and in test [19] was “inactive” each time. For the same compound, the compound was called inactive in test [4], in [5], in [7], in test [8], in [9] and in test [10]. Besides, the outcome in [11], in test [18], in test [12], in [13] and in test [14] was inactive.
For the compound `Oc1cccc(Cl)c1`, the Potency result in test [16], in [2], in test [3], in test [19] and in test [15] was “inactive” throughout. The outcome in test [5], in [6], in test [7], in test [8], in [9] and in test [10] was inactive. The result in test [18], in test [12], in test [13] and in test [14] was inactive.
For the compound `O=C(O)CCCOc1ccc(Cl)cc1Cl`, the Potency entry in test [1] and in test [3] was “inactive” in each case. Besides, the call in [4], in test [5], in test [7], in test [8], in test [9] and in [10] was inactive. The compound was called inactive in test [11], in [12], in [13] and in test [14].
As to `c1ccc2c(c1)-c1cccc3cccc-2c13`, the Potency result in [2] is “inactive”. For the same compound, in [17], the Potency is 61.7 µM (active) and 61.1 µM (active). The compound was classed as inactive in test [4], in test [5], in [7], in test [8], in test [9] and in test [10]. Besides, the result in test [11], in test [18], in [12], in test [13] and in [14] was inactive.
With `C[CH2][Hg][S]c1ccccc1C(=O)O`, the Potency in [1] was 3.35 µM (active) and 2.43 µM (active); in test [2], 11.9 µM (active) and 27.3 µM (active); in test [3], 13.3 µM (active) and 15.4 µM (active); in [17], 11.9 µM (active) and 15.4 µM (active). Also, the outcome in [4], in test [5], in test [6], in test [7], in [8] and in test [9] was inactive. The outcome in test [10], in test [11], in test [12], in test [13] and in test [14] was inactive.
With `CC(C)CCCCCCCOC(=O)c1ccccc1C(=O)OCCCCCCCC(C)C`, the Potency entry in test [1], in test [2], in [19] and in test [15] was “inactive” throughout. The call in test [4], in test [5], in [6], in [7], in test [8] and in [9] was inactive. Further, the outcome in test [10], in [11], in test [18], in [12], in [13] and in test [14] was inactive.
In the case of `Cc1cccc(C)c1NC1=NCCCS1`, the Potency entry in test [16], in test [2] and in [3] was “inactive” in each case. Further, the compound was classed as inactive in test [4], in [5], in test [7], in [8], in test [9] and in test [10]. Further, the compound was classed as inactive in test [18], in test [12], in test [13] and in [14].
On to `Nc1ccc2c(c1)Cc1ccccc1-2`, for which the Potency entry in test [1], in test [2] and in test [3] was “inactive” throughout. The compound was classed as inactive in test [4], in test [5], in [6], in [7], in test [8] and in test [9]. The result in test [10], in [11], in test [18], in test [12], in test [13] and in test [14] was inactive.
Regarding `Cc1ncc(C[n+]2csc(CCO)c2C)c(N)n1`, the Potency entry in test [1] and in test [2] was “inactive” throughout. In addition, the call in test [4], in [5], in test [6], in test [7], in [8] and in test [9] was inactive. Also, the compound was called inactive in test [10], in [11], in test [18], in [12], in test [13] and in test [14].
Consider `CN1CC[C@]23c4c5ccc(O)c4O[C@H]2[C@@H](O)C=C[C@H]3[C@H]1C5`, for which the Potency entry in [16], in [2], in [3], in [19] and in test [15] was “inactive” in each case. Moreover, the compound was called inactive in [4], in [5], in test [6], in [7], in [8] and in [9]. Moreover, the call in [10], in test [11], in test [18], in test [12], in [13] and in test [14] was inactive.
For `COCc1cnc(C2=NC(C)(C(C)C)C(=O)N2)c(C(=O)O)c1` (configuration not stated), the Potency entry in test [16], in test [2], in [19] and in [15] was “inactive” in each case. Moreover, the compound was called inactive in test [5], in test [6], in test [7], in test [8], in test [9] and in [10]. In addition, the outcome in [11], in test [18], in test [12], in test [13] and in [14] was inactive.
